Experiment [1] in a line: optical density shifts of acrAB sulA E. coli – strain DRC41, OD650, 48 h, E. coli filamentation inducer project, primary screen (AID 1152).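 Further: E. coli MC1000 strain DRC41 lacking acrAB efflux pump and sulA.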 The note with it: higher = more signal, called active from +8 up or from −8 down.
Experiment [2] is described as follows: probe aLefty1 binding on compound microarray – biochemical, small-molecule microarray, 635/667 nm fluorescence, primary screen (AID 1153).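 Further: score merges spot fluorescence with signal-to-noise ratio from the scanned slide images.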 Particulars: higher = more signal.
The nature of experiment [3]: plasmodial surface anion channel blockers, osmotic lysis – cell-based, P. falciparum Indochina, OD700, 1 h, primary screen (AID 1154). Particulars: P. falciparum Indochina infected RBC osmotic lysis, higher = more signal, called active from +8 up or from −8 down.
The nature of experiment [4]: plasmodial surface anion channel blockers, osmotic lysis – cell-based, P. falciparum Indochina, OD700, 2 h, primary screen (AID 1155).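 Further: lysis reports solute entry through the parasite surface anion channel PSAC.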 The note with it: P. falciparum Indochina infected erythrocytes, higher = more signal, called active from +8 up or from −8 down.
A short description of experiment [5]: changes in parasitized red cell lysis, either direction – P. falciparum Indochina, OD700, 3 h, PSAC antagonist project, primary screen (AID 1156). The note with it: P. falciparum-infected erythrocytes, osmotic lysis, higher = more signal, called active from +8 up or from −8 down.
The nature of experiment [6]: plasmodial surface anion channel blockers, osmotic lysis – cell-based, P. falciparum Indochina, OD700, 18 h, primary screen (AID 1157). The note with it: P. falciparum Indochina infected erythrocytes, osmotic lysis OD700, 18 h; higher = more signal, called active from +8 up or from −8 down.
The nature of experiment [7]: S6 kinase pathway phospho-S6 level changes – cell-based, A549, cytoblot, luminescence, serum-stimulated, primary screen (AID 1158).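 Further: serum-stimulated A549 lung adenocarcinoma cells; signal is phosphorylated S6 detected by cytoblot immunostaining with HRP secondary.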 The note with it: 5 h, higher = more signal.
The target in experiment [8] is NADPH oxidase 2 (Homo sapiens) (UniProt P04839). The experiment in a line: compounds shifting NOX2 Amplex Red fluorescence – cell-based, HEK293-NOX2, PMA-stimulated, NOX inhibitor project, primary screen (AID 1159). Further: test concentration not given here. Particulars: 45 min, higher = more signal, called active from +8 up or from −8 down.
Sequence of NADPH oxidase 2 (Homo sapiens) (P04839 whole entry, looked up): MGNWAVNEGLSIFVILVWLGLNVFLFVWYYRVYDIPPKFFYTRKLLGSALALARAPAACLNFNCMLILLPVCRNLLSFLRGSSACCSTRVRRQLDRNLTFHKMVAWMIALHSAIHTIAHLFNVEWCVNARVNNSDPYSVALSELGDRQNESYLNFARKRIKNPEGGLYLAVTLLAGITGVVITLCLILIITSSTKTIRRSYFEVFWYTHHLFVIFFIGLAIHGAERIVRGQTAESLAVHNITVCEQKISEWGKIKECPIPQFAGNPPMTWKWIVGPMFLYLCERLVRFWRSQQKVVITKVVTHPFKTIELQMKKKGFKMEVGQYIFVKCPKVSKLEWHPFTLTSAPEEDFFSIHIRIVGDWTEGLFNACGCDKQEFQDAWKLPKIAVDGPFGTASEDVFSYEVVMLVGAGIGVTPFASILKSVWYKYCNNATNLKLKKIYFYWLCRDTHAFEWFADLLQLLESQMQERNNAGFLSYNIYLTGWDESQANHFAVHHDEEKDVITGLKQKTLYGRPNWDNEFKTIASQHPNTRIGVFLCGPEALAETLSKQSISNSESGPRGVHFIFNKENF
For experiment [9], the target named is NADPH oxidase 4 (Homo sapiens) (UniProt Q9NPH5). The experiment in a line: compounds shifting NOX4 Amplex Red fluorescence – cell-based, HEK293-NOX4, tetracycline-induced, NOX inhibitor project, primary screen (AID 1160). The note with it: HEK293-NOX4, Amplex Red H2O2 fluorescence, 45 min; higher = more signal, called active from +8 up or from −8 down.
Sequence of NADPH oxidase 4 (Homo sapiens) (Q9NPH5 whole entry, looked up): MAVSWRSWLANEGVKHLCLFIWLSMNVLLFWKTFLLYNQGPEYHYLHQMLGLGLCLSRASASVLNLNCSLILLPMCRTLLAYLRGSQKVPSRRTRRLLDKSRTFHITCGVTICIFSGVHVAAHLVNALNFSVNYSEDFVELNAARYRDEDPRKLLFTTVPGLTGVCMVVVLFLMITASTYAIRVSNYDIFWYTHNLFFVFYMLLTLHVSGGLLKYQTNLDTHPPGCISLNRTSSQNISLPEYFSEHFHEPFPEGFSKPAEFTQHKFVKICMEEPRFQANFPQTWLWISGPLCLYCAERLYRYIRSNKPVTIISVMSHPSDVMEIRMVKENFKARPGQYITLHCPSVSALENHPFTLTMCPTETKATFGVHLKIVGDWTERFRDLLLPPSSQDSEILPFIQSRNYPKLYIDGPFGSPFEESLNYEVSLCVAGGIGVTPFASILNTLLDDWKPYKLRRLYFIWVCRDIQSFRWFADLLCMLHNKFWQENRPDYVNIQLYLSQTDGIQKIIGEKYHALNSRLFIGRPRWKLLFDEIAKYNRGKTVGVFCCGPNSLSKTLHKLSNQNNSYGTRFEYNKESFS
The target in experiment [10] is NADPH oxidase 5 (Homo sapiens) (UniProt Q96PH1). The experiment in a line: compounds shifting NOX5 Amplex Red fluorescence – cell-based, HEK293-NOX5, NOX inhibitor project, primary screen (AID 1161). Particulars: HEK293-NOX5, ionomycin, 45 min, higher = more signal.
Sequence of NADPH oxidase 5 (Homo sapiens) (Q96PH1 whole entry, looked up): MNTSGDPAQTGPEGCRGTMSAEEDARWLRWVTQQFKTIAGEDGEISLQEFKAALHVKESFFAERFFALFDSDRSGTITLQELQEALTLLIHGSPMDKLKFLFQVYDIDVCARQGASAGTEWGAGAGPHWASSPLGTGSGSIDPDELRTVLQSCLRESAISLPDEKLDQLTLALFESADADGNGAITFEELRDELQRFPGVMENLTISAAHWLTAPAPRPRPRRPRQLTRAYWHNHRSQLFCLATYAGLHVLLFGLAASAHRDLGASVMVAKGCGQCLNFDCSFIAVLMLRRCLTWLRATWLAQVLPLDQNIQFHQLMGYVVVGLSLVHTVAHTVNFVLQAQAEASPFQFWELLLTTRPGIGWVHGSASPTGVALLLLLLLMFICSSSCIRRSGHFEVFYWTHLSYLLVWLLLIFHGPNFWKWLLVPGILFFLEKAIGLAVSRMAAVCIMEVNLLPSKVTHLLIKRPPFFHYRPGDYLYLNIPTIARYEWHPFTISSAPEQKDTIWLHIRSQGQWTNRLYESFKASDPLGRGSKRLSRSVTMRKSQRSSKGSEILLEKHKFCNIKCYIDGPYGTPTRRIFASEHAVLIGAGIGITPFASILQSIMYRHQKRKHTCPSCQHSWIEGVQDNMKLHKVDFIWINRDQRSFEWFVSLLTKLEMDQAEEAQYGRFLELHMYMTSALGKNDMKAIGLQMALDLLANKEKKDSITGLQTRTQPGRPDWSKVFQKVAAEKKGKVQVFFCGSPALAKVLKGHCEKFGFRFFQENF
A short description of experiment [11]: compound effects on lung adenocarcinoma cell viability – A549, calcein-AM fluorescence, 48 h, basal, profiling panel (AID 1162). Further: test concentration not given here. The note with it: higher = more signal.
A short description of experiment [12]: compound effects on differentiated 3T3-L1 adipocyte viability – cell-based, 3T3-L1 adipocytes, calcein-AM fluorescence, 48 h, basal, profiling panel (AID 1163). Further: test concentration not given here. The note with it: 3T3-L1 adipocytes viability, higher = more signal.
Experiment [13] is described as follows: compound effects on hepatocellular carcinoma cell viability – HepG2, calcein-AM fluorescence, 48 h, basal, profiling panel (AID 1164). Further: test concentration not given here. The note with it: higher = more signal.
The nature of experiment [14]: compound effects on multiple myeloma cell viability – MM1S, calcein-AM fluorescence, 48 h, basal, profiling panel (AID 1165).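 Further: viability of MM1S multiple myeloma cells under basal unstimulated conditions; test concentration not given here.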 The note with it: higher = more signal.
Experiment [15] in a line: calcein-AM signal in unstimulated myeloma cells – cell-based, calcein-AM fluorescence, 48 h, PK04 Diversity Set, profiling panel (AID 1166).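 Further: cells grown under basal conditions without added stimulus; test concentration not given here.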 Particulars: RPMI8226 myeloma viability, higher = more signal.
Experiment [16] is described as follows: JC-1 mitochondrial signal, unstimulated HepG2 cells – cell-based, JC-1 fluorescence, 24 h, 100 nL compound, profiling panel (AID 1167). Further: test concentration not given here. The note with it: HepG2 mitochondrial potential, higher = more signal.
Experiment [17] in a line: JC-1 mitochondrial signal, unstimulated adipocytes – cell-based, JC-1 fluorescence, 3T3-L1 adipocytes, 24 h, 100 nL compound, profiling panel (AID 1168). Further: test concentration not given here. The note with it: JC-1 mitochondrial fluorescence, higher = more signal, called active from +8 up or from −8 down.
Experiment [18] in a line: JC-1 mitochondrial signal, unstimulated myeloma cells – cell-based, JC-1 fluorescence, RPMI8226, 24 h, 100 nL compound, profiling panel (AID 1169). Further: test concentration not given here. Particulars: JC-1 mitochondrial potential fluorescence, higher = more signal.
Experiment [19] can be described thus: JC-1 mitochondrial signal, unstimulated MM1S myeloma – cell-based, JC-1 fluorescence, 24 h, 100 nL compound, profiling panel (AID 1170). Further: test concentration not given here. The note with it: MM1S mitochondrial potential, higher = more signal.
Experiment [20] is described as follows: resazurin metabolic signal in A549 cells – cell-based, resazurin fluorescence, 24 h, PK04 Diversity Set, profiling panel (AID 1171). Further: test concentration not given here. The note with it: A549 viability, higher = more signal, called active from +8 up or from −8 down.

Active and inactive are the calls of the source.

Consider `CO[C@@H]1COC(=O)CC=C[C@H](C)[C@H](OC)COC(=O)[C@H](C)NC(=O)CC=C[C@H]1C`, for which the z-score is 0.525 (inactive) in [1]; 0.0859 (inactive) in [3]; 0.0159 (inactive) in experiment [4]; 0.704 (inactive) in [5]; 0.107 (inactive) in [6]; -0.0908 in experiment [7]. In addition, the z-score was -0.402 (inactive) in experiment [8]; -0.249 (inactive) in experiment [9]; -0.159 in [10]; 0.296 in experiment [11]; 0.256 in [12]; 0.64 in [13]. For the same molecule, the z-score is -0.0284 in [14]; 0.403 in experiment [15]; 0.904 in experiment [16]; -0.878 (inactive) in [17]; 0.403 in experiment [18]; 0.273 in [19]. The z-score in experiment [20] is 0.932 (inactive). In addition, the composite z-score in experiment [2] was -0.012.
With `CCN1C(=O)[C@H]2[C@H]3[C@H](O)[C@H](O)CC(=NOC[C@H]4O[C@H](c5ccccc5)C=C[C@@H]4Oc4ccc(OC)cc4)[C@@H]3CC[C@H]2C1=O`, the z-score was 0.575 (inactive) in [1]; 10.7 (active) in experiment [3]; 1.65 (inactive) in experiment [4]; 0.622 (inactive) in experiment [5]; 0.809 (inactive) in [6]; -0.763 in experiment [7]. Also, the z-score in [8] is 0.863 (inactive); in experiment [9], 0.91 (inactive); in [10], 0.456; in experiment [11] it was 0.964; in experiment [12] it was -0.471; in experiment [13] it was 0.644. In addition, the z-score in experiment [14] is -1.98; in experiment [15], -2.23; in experiment [16], -0.627; in experiment [17] it was 0.0264 (inactive); in experiment [18] it was -1.24; in experiment [19], -0.409. Also, the z-score in experiment [20] is -0.531 (inactive). The molecule also displayed a composite z-score in [2] of 0.171.
For `COC(=O)[C@H](C)NC(=O)CCC1CC(OC(=O)NCCc2ccc(F)cc2)CC2(CCCC(COC(=O)NCCC(C)C)O2)O1` (stereo not given in full), the z-score in experiment [1] is -0.484 (inactive); in experiment [3] it was 21.1 (active); in experiment [4] it was 4.7 (inactive); in experiment [5], 0.0444 (inactive); in [6], 0.266 (inactive); in [7] it was 1.14. For the same molecule, the z-score in [8] is 0.341 (inactive); in experiment [9] it was 0.302 (inactive); in experiment [10] it was -0.385; in [11], 1.22; in [12] it was 0.464; in [13], -0.814. The z-score in [14] is -3.65; in experiment [15] it was -0.883; in experiment [16], -0.591; in experiment [17], 0.521 (inactive); in [18], 0.198; in [19], -1.51. Besides, the z-score in [20] was 0.693 (inactive). The molecule also yielded a composite z-score in experiment [2] of 0.0844.
With `CC(CCN1CCCCc2nc(C)c(C)cc21)=NOC[C@@H](C)[C@H](OCc1ccccc1)C(C)C`, the z-score in experiment [1] is -0.605 (inactive); in experiment [3], -0.0226 (inactive); in experiment [4], -1.71 (inactive); in [5] it was 0.167 (inactive); in experiment [6], -1.99 (inactive); in experiment [7], 1.08. In addition, the z-score in experiment [8] was -1.86 (inactive); in experiment [9] it was -0.629 (inactive); in [10] it was -3.18; in experiment [11], 0.139; in [12] it was 0.588; in experiment [13], 1.39. The z-score is -1.5 in experiment [14]; 0.327 in experiment [15]; -0.728 in experiment [16]; 0.155 (inactive) in experiment [17]; 0.0506 in [18]; -1.06 in experiment [19]. Moreover, the z-score in experiment [20] was -0.472 (inactive). Further, the composite z-score in experiment [2] was -0.502.
With `COc1ccc(O[C@H]2C=C[C@@H](c3ccccc3)O[C@@H]2CON=C(C)C)cc1`, the z-score in experiment [1] is -2.05 (inactive); in experiment [3], 0.288 (inactive); in [4], -0.0779 (inactive); in experiment [5], -0.541 (inactive); in experiment [6], 0.196 (inactive); in experiment [7] it was -0.807. Further, the z-score in [8] was -0.254 (inactive); in [9], -0.311 (inactive); in experiment [10], -0.684; in experiment [11], 0.124; in experiment [12] it was -0.556; in [13], -0.462. Moreover, the z-score is -1.53 in experiment [14]; -0.372 in [15]; -1.18 in experiment [16]; 0.148 (inactive) in experiment [17]; 0.472 in experiment [18]; -0.867 in experiment [19]. The z-score in experiment [20] is 0.0001 (inactive). For the same molecule, the composite z-score in experiment [2] was 0.407.
